Screens from PubChem BioAssay.
The list is not random: actives were taken first. Their share in the collection is about 2.4%.
PP5 primary: PP5 phosphatase inhibitors, primary screen, biochemical, fluorescence. inhibition, % at 6.7 µM. Serine/threonine-protein phosphatase 5 (Homo sapiens), P53041. purified PP5c, OMFP substrate fluorescence. AID 1987, 2009. hit rate 0.18% among 320,000;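 active = inhibition above the campaign's mean inhibition across all tested compounds plus 3 SD, cut at about 9.5% in these data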;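 also: 0% = DMSO only and 100% = 100 µM cantharidin control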
Rpn11 block: Rpn11 (PSMD14) deubiquitinase inhibitors, primary screen, biochemical, fluorescence polarization, uHTS; 26S proteasome non-ATPase regulatory subunit 14 (Homo sapiens), O00487; human 26S proteasome, Ub4-pepOG fluorescence polarization; 20S core pre-blocked with epoxomicin; inhibition, % at 20 µM; hit rate 0.59% among 360,000;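 active = inhibition at 20 µM, scaled to each plate's controls, above about 33%, limit read from the data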
Target sequence (O00487 whole entry, looked up): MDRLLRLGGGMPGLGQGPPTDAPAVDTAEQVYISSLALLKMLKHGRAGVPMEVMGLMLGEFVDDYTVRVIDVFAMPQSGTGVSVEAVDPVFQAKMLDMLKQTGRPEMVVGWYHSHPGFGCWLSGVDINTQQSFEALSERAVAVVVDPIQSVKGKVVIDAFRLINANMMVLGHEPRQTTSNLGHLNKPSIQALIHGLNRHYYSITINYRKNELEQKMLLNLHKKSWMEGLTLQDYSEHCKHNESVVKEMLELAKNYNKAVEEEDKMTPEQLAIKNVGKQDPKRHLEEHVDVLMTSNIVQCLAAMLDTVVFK
PREPL inhibitor: PREPL enzyme inhibitors, primary screen, biochemical, fluorescence polarization | inhibition, % at 5.96 µM | AID 2751, 2010 | hit rate 0.68% among 320,000 | recombinant PREPL, fluorescence polarization activity-based probe | Prolyl endopeptidase-like (Homo sapiens), Q4J6C6; in the data active = inhibition above about 43%;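 also: 0% = enzyme with DMSO and 100% = wells lacking enzyme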
NadD block: inhibitors of S. aureus NadD, primary screen, biochemical, colorimetric, uHTS; inhibition, % at 20 µM; AID 602399, 2012; hit rate 0.78% among 360,000; purified NadD enzyme, colorimetric absorbance read-out; in the data active = inhibition above about 26%
PP1 inh: PP1-alpha phosphatase inhibitors, primary screen, counter-screen for PP5 inhibitor project, biochemical, fluorescence, OMFP substrate, single point; Serine/threonine-protein phosphatase PP1-alpha catalytic subunit (Homo sapiens), P62136; purified PP1alpha; inhibition, % at 6.7 µM; hit rate 0.9% among 320,000; AID 2235, 2010;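 active = inhibition above the mean inhibition of all tested compounds plus 3 SD, computed separately for each screening campaign, cut at about 15% in these data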
Target sequence (P62136 whole entry, looked up): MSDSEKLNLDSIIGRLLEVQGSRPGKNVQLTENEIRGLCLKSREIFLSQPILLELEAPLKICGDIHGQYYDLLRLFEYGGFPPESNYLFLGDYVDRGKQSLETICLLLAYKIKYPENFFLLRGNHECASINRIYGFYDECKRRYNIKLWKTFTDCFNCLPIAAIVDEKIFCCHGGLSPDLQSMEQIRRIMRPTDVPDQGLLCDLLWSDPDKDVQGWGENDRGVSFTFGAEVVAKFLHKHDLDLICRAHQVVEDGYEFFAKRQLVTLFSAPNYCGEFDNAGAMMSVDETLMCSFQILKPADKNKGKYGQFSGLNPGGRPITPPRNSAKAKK
PP5 conf: PP5 phosphatase inhibitors, confirmation, biochemical, fluorescence, human; shares compounds with PP5 primary; Purified PP5, fluorogenic phosphatase substrate; inhibition, % at 6.7 µM; hit rate 22% among 460; in the data active = inhibition above about 9.5%
PP1 counter 3x: PP1 phosphatase inhibitors, counter-screen for PP5 inhibitor project, biochemical, fluorescence, triplicate; PP1 enzyme, fluorescent phosphatase substrate; shares compounds with PP5 primary; hit rate 4% among 460; inhibition, % at 6.7 µM; in the data active = inhibition above about 16%
The depositor's hits bear a star; / = not tested or not shown.

SMILES	PP5 primary	Rpn11 block	PREPL inhibitor	NadD block	PP1 inh	PP5 conf	PP1 counter 3x
O=C(/C=C/c1ccc(O)cc1)c1ccc(NC2=C(N3CCCCC3)C(=O)c3ccccc3C2=O)cc1	9.9*	7.2	29.2	22.9	4.1	37.1*	0.6
COc1ccccc1NC(=O)C(=O)c1cn(CC(=O)N2CCOCC2)c2ccccc12	2.6	1.4	-3.1	-7.5	0.3	/	/
O=[N+]([O-])c1cccc(S(=O)(=O)[N-]c2nc3ccccc3nc2-n2cc[n+](Cc3ccccc3)c2)c1	12.6*	12.8	6.4	5.6	4.8	-1.5	1.7
CCN(CC(=O)Nc1c(F)cccc1F)C(=O)COc1ccc2c(c1)CCC2	-0.2	3.7	4.0	5.1	-3.3	/	/
COc1ccc(C(=O)Nc2ccc(S(=O)(=O)N3CCCCC3C)cc2)c(OC)c1OC (centres undefined)	11.3*	-2.5	19.7	-7.7	0.1	0.7	2.0
CCOC(=O)CN1CCc2c(C)nc3c(-c4ccc(OC)c(OC)c4)cnn3c21	11.9*	-1.5	9.9	3.7	3.3	-0.7	-0.6
CSc1nc(S(C)(=O)=O)nc2[nH]c(=O)[nH]c12	/	-0.5	/	0.4	/	/	/
COCC(C)n1c(-c2ccc3c(c2)NC(=O)CO3)csc1=Nc1ccc(OC(F)F)cc1 (centres undefined)	12.2*	0.7	31.0	1.5	2.8	1.7	2.6
Cc1ccc(NC(=O)Cn2c(O)c(N=NC(=O)c3ccncc3)c3ccccc32)cc1	1.6	-2.7	0.0	16.7	-3.0	/	/
CN1C=CC=C/C1=C1\SC(=S)N(C2CCCCC2)C1=O	9.7*	-3.8	-0.3	5.3	0.9	-1.5	-0.9
Cc1c(-c2csc(N)n2)cnn1C	1.7	9.8	0.6	-2.8	0.3	/	/
Oc1ccc(N=Cc2ccc(-c3cccs3)s2)cc1	10.7*	12.5	21.7	-4.0	3.5	0.2	-1.5
Cc1ccc(OCCn2c(NC(=O)c3ccco3)nc3ccccc32)cc1	0.0	-7.4	-5.8	6.1	-1.2	/	/
Cc1cc(C)n2nc(SCC(=O)N(C)c3c(N)n(Cc4ccccc4)c(=O)[nH]c3=O)nc2n1	-2.7	1.2	9.9	-3.7	1.4	/	/
CC(C)c1cc(C(=O)N/N=C/c2c[nH]c3ccccc23)n[nH]1	9.8*	-0.9	6.9	-0.6	-1.5	-5.6	-3.1
CCOC(=O)c1ccc(CC2SC(N)=NC2=O)cc1 (centres undefined)	-1.3	-7.0	-3.0	-5.0	-0.8	/	/
O=C1NCCC/C1=N/Nc1ccc(F)cc1	1.2	/	4.1	/	-2.7	/	/
Cc1c(C(=O)NCc2ccc(C(C)C)cc2)sc(=O)n1Cc1ccc(S(=O)(=O)N(C)C)cc1	/	4.5	/	-0.1	/	/	/
COc1cccc(C(O)c2ncc(-c3cccc(C(F)(F)F)c3)[nH]2)c1 (centres undefined)	/	-3.9	/	-5.6	/	/	/
Cc1ccc(-c2cc(C(=O)N3CCCc4ccccc43)no2)cc1	4.8	-4.1	14.5	-0.5	0.3	/	/
O=C(CSc1nnc(-c2ccccc2F)n1C1CC1)N1CCCC1	/	-5.3	/	1.6	/	/	/
Cc1cc(C(=O)CSc2nc3ccccc3c(=O)[nH]2)c(C)n1CC1CCCO1 (centres undefined)	14.6*	7.2	-0.6	-5.5	0.3	-3.7	-2.0
O=C(CSCc1nc2scc(-c3cccs3)c2c(=O)[nH]1)Nc1ccccn1	0.4	22.5	0.8	0.2	2.5	/	/
CCOC(=O)c1nn(-c2ccc(C)cc2)c(=O)c2c(N)scc12	10.0*	0.0	26.8	-4.7	3.9	22.6*	-2.9
O=C(O)C1C2C=CC(O2)C1C(=O)Nc1ccc(S(=O)(=O)N2CCc3ccccc32)cc1 (centres undefined)	16.7*	1.5	7.6	1.9	3.2	3.4	3.2
SMILES	PP5 primary	Rpn11 block	PREPL inhibitor	NadD block	PP1 inh	PP5 conf	PP1 counter 3x
CCCCN1C(=O)C(=O)NC[C@@H]1Cc1ccc(O)cc1	/	/	/	0.4	/	/	/
Cc1[nH]n(-c2ccccc2)c(=O)c1C(C[N+](=O)[O-])c1ccc(F)cc1 (centres undefined)	12.6*	-3.4	9.2	0.1	-0.8	-0.9	-2.9
O=C1C(Nc2ccccc2)=C(N2CCCCC2)C(=O)c2ccccc21	10.5*	-4.8	5.5	-9.9	1.7	32.7*	-0.5
C[C@H]1CCCCO[C@@H](CN(C)S(=O)(=O)c2ccc(F)cc2)[C@@H](C)CN([C@@H](C)CO)C(=O)c2cc(NC(=O)Nc3ccc4c(c3)OCO4)ccc2O1	/	0.3	/	8.4	/	/	/
O=C(c1cccc(C(F)(F)F)c1)N1CCC(O)(CS(=O)(=O)Cc2ccccc2Cl)CC1	11.1*	-3.2	3.4	4.7	-1.1	-3.4	-3.8
O=C(O)c1cc(-c2ccccc2Cl)n(-c2ccc(F)cc2)n1	-0.6	1.2	-3.2	-0.2	8.3	/	/
Cc1nc(-c2ccccn2)nc(N2CCOCC2)c1Cl	-0.8	7.4	-1.1	1.7	-2.6	/	/
CC(C)C[C@H]1CN=C(Nc2ccccc2)N1CCCCc1ccccc1	45.6*	-4.9	40.6	-1.6	4.4	-4.3	-6.9
COC(=O)c1ccc2cc(OC)cc([N+](=O)[O-])c2n1	/	3.0	/	-1.9	/	/	/
O=C(Cn1c(NCCO)nc2ccccc21)c1ccco1	10.2*	-0.5	-9.6	-0.3	-5.3	-5.4	-4.5
CCSc1nc2ccccc2c(=O)n1CCc1ccc(OC)c(OC)c1	10.1*	1.5	9.0	-9.9	-2.7	-0.9	0.1
CCn1c(=O)c([N+](=O)[O-])c(N2CCN(Cc3ccc4c(c3)OCO4)CC2)c2ccccc21	10.2*	5.3	18.0	-1.4	-2.1	-3.5	-1.6
Cc1cccc(NC(=O)CSc2nc3ccc(NC(=O)CSc4nnnn4-c4ccccc4)cc3s2)c1C	1.3	/	-18.6	/	0.1	/	/
Nc1c(S(=O)(=O)c2cccc(Cl)c2)c2nc3ccccc3nc2n1/N=C/c1ccc(O)c(O)c1	7.8	/	64.6*	/	13.2	/	/
